# Assays:
# Assay in all cases: PBM binding z-score (relative to random genomic background probes); higher = stronger binding; sequences stand for … in GC…GCGATTGACAGCGTAGAATGAAGG
# [1] = test system: PPARg:RXRa IVT, anti-PPARg (NR concentration 270 nM, RXRa partner concentration 90 nM)
# Summary of the method: (§1)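 On custom Agilent 4×180K arrays, double-stranded probes with 34-nt variable regions carried direct-repeat seeds, single-nucleotide variants, half-site ablations or random human genomic background. Ligand-free nuclear receptor dimers were applied for 1 h, and binding was read with antibodies against each partner (one per run). Binding z-scores come from regression-normalized fluorescence, with the random background probes as reference.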
# [2] = test system: PPARg homodimer (NR concentration 180 nM)
# Summary of the method: as §1
# [3] = test system: PXR:RXRa (NR concentration 270 nM, RXRa partner concentration 90 nM)
# Summary of the method: as §1
# [4] = test system: PXR homodimer (NR concentration 270 nM)
# Summary of the method: as §1
# [5] = test system: RARa:RXR (NR concentration 270 nM, RXRa partner concentration 90 nM)
# Summary of the method: as §1
# [6] = test system: RARa homodimer (NR concentration 270 nM)
# Summary of the method: as §1
# [7] = test system: RARb:RXRa (NR concentration 270 nM, RXRa partner concentration 90 nM)
# Summary of the method: as §1
# [8] = test system: RARb homodimer (NR concentration 270 nM)
# Summary of the method: as §1
# [9] = test system: PPARg DBDmut:RXRa IVT, anti-PPARg (DBD mutation: PPARg1 K132A/R137A, NR concentration 270 nM, RXRa partner concentration 90 nM)
# Summary of the method: as §1
# [10] = test system: PPARg DBDmut IVT, anti-PPARg (DBD mutation: PPARg1 K132A/R137A, NR concentration 270 nM)
# Summary of the method: as §1
Sequence,PBM binding z-score [1],PBM binding z-score [2],PBM binding z-score [3],PBM binding z-score [4],PBM binding z-score [5],PBM binding z-score [6],PBM binding z-score [7],PBM binding z-score [8],PBM binding z-score [9],PBM binding z-score [10]
CTATGTGGGTTAAGGGGGTCATTCAGTTTGAAAG,7.71,6.11,6.07,12.1,5.68,3.73,3.91,4.44,,
TCTAGTAGGTCAAAGGTCACACACTCGAAATGCG,9.26,7.45,,2.56,,5.05,,5.5,6.06,3.11
ATCGAAAGGTCAAAGGTGAGTATACCCACCCGAA,6.1,4.41,,1.6,,3.03,,5.31,3.13,3.86
CCGAGTAGGTTACGAGGGGTCATTCAGTGCGAAT,4.3,4.32,,10.4,6.71,1.29,3.35,3.68,,
GCTTAAGGGTCAAAGGTTATAGCATGAATAGAAT,5.94,4.8,,0.657,,1.94,,4.32,2.24,1.36
CCGAATAGGTTACGAGGGGGCATTCAGTGCGAAT,3.59,2.64,5.5,5.9,3.8,0.865,2.89,2.69,,
GCTTACGGGTCAAAGGTCATAGCATGAATAGAAT,7.02,4.66,,1.47,,2.21,,5.12,2.05,1.67
CAAACGAGGTCACGAAAGGTCAAAGTCGAATGAC,7.7,7.67,,9.37,,5.09,,6.1,2.28,3.02
CTATGTAGGTCAAGGGGGTCATTCAGTTTGAAAG,9.07,5.3,,13.1,,2.29,5.06,4.85,,
TATACAGGGTCAAAGGTCAGAGTACGAATGTCGA,6.32,2.64,,1.68,,2.73,,5.41,2.47,1.85
TGTCAAAGTTCAAAGGTCACGTAAGTATCCACAC,6.64,6.73,,5.82,,5.52,,5.93,4.45,3.14
CAAACTAGGTCACCGAAAGGTCAAAGTCCGCATG,9.24,9.63,,3.23,,4.75,,5.37,8.36,7.3
TGTCAAAGGTCAAAGGTAACGTAAGTATCCACAC,7.56,5.28,,1.31,,3.71,,5.11,5.45,6.39
CGAACTAGGTCAAAGGACATTGAAAGGCGACGTA,8.46,2.37,1.39,0.177,2.7,0.467,3.96,3.01,,2.63
CGTCAAAGTTCAACTAAGGTCACGTAAAGCACGC,3.7,6.25,,12.2,,3.25,,6.11,0.74,1.77
ATATGTAGGTTGGGGTCATTCAGAAAGTAGGGAA,4.46,3.59,6.18,3.64,6.42,3.34,3.75,4.06,,2.36
CCGAGAAGGTTACGAGGGGGCATTCAGTGCGAAT,2.5,2.11,5.85,5.71,4.07,0.612,3.24,2.66,,
CAAACAAGGTCACAGAGGTCAAAGTCCGTGCGTA,7.16,6.67,,14.1,,3.72,,5.85,3.22,4.2
CGAACAAGGTCACCAGGACAGTGAAGAGGTTGGA,6.18,4.85,4.68,1.1,5.71,3.06,5.3,4.07,,1.95
CCGAGGAGGTTACGAGGGGGCATTCAGTGCGAAT,3.07,1.6,6.25,6.9,3.97,-0.256,2.89,2.52,,

Sequence,PBM binding z-score [1],PBM binding z-score [2],PBM binding z-score [3],PBM binding z-score [4],PBM binding z-score [5],PBM binding z-score [6],PBM binding z-score [7],PBM binding z-score [8],PBM binding z-score [9],PBM binding z-score [10]
CAAACAAGGTCAAAGGTCAAAGTCGAGCCAACCA,7.85,7.37,,4.12,,6.18,,5.66,4.28,4.16
TCGTGTAGGTTACGGGGGCATTCAGGGATGAAGA,6.27,3.1,3.98,2.98,3.71,1.46,3.34,2.92,,
CCTACTGGGTCACGAAAGGTCATTGATTCAGTGA,8.65,4.41,,2.09,,2.35,,5.9,1.64,2.22
CTATGTAGGTTAGGGGGGTCATTCAGTTTGAAAG,6.9,4.93,6.22,11.2,5.88,3.17,4.13,4.06,,
CTATGTAGGTTACGGGGGTCATTCAGTTTGAAAG,7.98,2.65,6.2,10.9,6.09,0.56,3.71,4.09,,
CCTGCTAGGTCAAAGGTCAGCTAAAGCAGCTCGC,7.37,7.33,,0.666,,3.79,,4.91,3.16,2.19
ATATGTAGGTTAGGGTCAGTCAGAAAGTAGGGAA,6.71,2.59,2.64,1.6,3.41,2.63,3.22,3.34,,1.66
CGAACTAGGTCGCCAGGACAGTGAAGAGGTTGGA,5.49,-0.09,-0.103,-0.264,0.141,-0.715,1.48,1.04,,-0.449
CGAACTAGGTCTAAGGACAGTGAAAGGCGACGTA,1.78,-0.156,-0.521,-0.563,0.0659,-0.52,0.287,0.133,,-0.598
CCGAGTAGGTTACTAGGGGGCATTCAGTGCGAAT,4.9,1.47,4.21,6.49,2.34,0.177,1.92,2.16,,
TCGAGTAGGTCACGGGGGCATTCAGGGATGAAGA,7.67,3.98,4.92,1.77,5.53,1.36,4.66,4.32,,
CTATGTAGGTTAAGGGAGTCATTCAGTTTGAAAG,6.74,0.863,,0.389,0.462,0.236,0.814,0.609,,
CGAACGAGGTCACCAGGACAGTGAAGAGGTTGGA,6.99,3.06,5.37,0.985,5.85,1.08,,4.89,,-0.0539
CCAACTAGGTCAAAGGACAGTGAAAGGCGACGTA,7.88,1.68,1.09,0.436,2.36,0.964,4.07,3.15,,0.729
TTACCAAGGTCAAAGGTCGTTGATGCACGCCTTG,6.12,4.12,,2.27,,1.08,,4.89,2.16,2.19
CCTTAGGGGTCACGAGGTTATAGCACGACGAGCG,6.5,5.3,,0.897,,2.78,,5.21,3.28,2.27
CGAACGAGGTCAAAGGACAGTGAAAGGCGACGTA,6.29,6.42,5.26,1.74,5.86,0.557,5.01,3.88,,3.98
TGTCAAAGTTCAAAGGTTACGTAAGTATCCACAC,5.16,3.27,,4.04,,1.12,,4.75,1.58,1.43
CAAACGAGGTCACCGGAAGGTCAAAGTCCGCATG,7.57,6.98,,6.23,,2.61,,6.03,4.42,0.844

# Reference: the supplement of paper PMC6555819
